Results: the supplement of paper PMC10849652
The full data set covers some 7,900 targets. This sample favours those with a hit. About 0.6% of all pairs of compound and target were hits.

Experiments:
Experiment in all cases: log2 fold change, soluble protein after heating vs DMSO (PISA); higher = thermal stabilisation; K562 cells, 10 uM, 30 min; active = over 0.2 and 3.5 SD of the protein, either way, in both replicates (recomputed)
[1] = compound: CC1=C(C=C(C=C1)NC(=O)C2=CC(=CC=C2)C(C)(C)C#N)NC3=CC4=C(C=C3)N=CN(C4=O)C
Procedure, shortened: (§1)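 K562 cells at 2×10^6 cells/mL were exposed to 10 μM compound for 30 min, then aliquots were heated for 3 min across 48°C-58°C, pooled, and extracted in PBS containing 0.5% NP-40 at 4°C. The supernatant after 21,000xg for 90 min was taken as soluble protein and measured by TMTpro 16plex LC-MS/MS with channel sums equalised. Thermal stability is reported relative to control samples, with values from duplicates. Fold changes are given on a log2 scale.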

[2] = compound: CC1=C(C=C(C=C1)NC(=O)C2=CC(=CC=C2)N(C)C)NC(=O)C3=CC=C(C=C3)O
Procedure, shortened: as §1

[3] = compound: CC1=CC=C(C=C1)SC2=C3C=C(SC3=CN=C2)C(=O)N
Procedure, shortened: as §1

[4] = compound: CC1=NC(=CC=C1)C2=C(N=C(N2)C(C)(C)C)C3=CC4=NC=CN=C4C=C3
Procedure, shortened: as §1

[5] = compound: CCCCN(Cc1ccc(C(=O)NO)cc1)C(=O)Nc1ccccc1 [Nexturastat A]
Procedure, shortened: as §1

[6] = compound: CCCS(=O)(=O)Nc1ccc(F)c(C(=O)c2c[nH]c3ncc(-c4ccc(Cl)cc4)cc23)c1F [vemurafenib]
Procedure, shortened: as §1

[7] = compound: CCCS(=O)(=O)Nc1ccc(F)c(C(=O)c2c[nH]c3ncc(Cl)cc23)c1F
Procedure, shortened: as §1

[8] = compound: CCCc1cc(C)[nH]c(=O)c1CNC(=O)c1cc(-c2ccnc(N3CCN(C)CC3)c2)cc2c1cnn2C(C)C
Procedure, shortened: as §1

[9] = compound: CCN(CC)Cc1ccc2cc(COC(=O)Nc3ccc(C(=O)NO)cc3)ccc2c1 [givinostat]
Procedure, shortened: as §1

[10] = compound: CCN(CCCOc1ccc2c(Nc3cc(CC(=O)Nc4cccc(F)c4)[nH]n3)ncnc2c1)CCOP(=O)(O)O [barasertib]
Procedure, shortened: as §1

Measured: log2 fold change

GLS (UniProt O94925)
Chain of UniProt O94925 (O94925 whole entry, looked up): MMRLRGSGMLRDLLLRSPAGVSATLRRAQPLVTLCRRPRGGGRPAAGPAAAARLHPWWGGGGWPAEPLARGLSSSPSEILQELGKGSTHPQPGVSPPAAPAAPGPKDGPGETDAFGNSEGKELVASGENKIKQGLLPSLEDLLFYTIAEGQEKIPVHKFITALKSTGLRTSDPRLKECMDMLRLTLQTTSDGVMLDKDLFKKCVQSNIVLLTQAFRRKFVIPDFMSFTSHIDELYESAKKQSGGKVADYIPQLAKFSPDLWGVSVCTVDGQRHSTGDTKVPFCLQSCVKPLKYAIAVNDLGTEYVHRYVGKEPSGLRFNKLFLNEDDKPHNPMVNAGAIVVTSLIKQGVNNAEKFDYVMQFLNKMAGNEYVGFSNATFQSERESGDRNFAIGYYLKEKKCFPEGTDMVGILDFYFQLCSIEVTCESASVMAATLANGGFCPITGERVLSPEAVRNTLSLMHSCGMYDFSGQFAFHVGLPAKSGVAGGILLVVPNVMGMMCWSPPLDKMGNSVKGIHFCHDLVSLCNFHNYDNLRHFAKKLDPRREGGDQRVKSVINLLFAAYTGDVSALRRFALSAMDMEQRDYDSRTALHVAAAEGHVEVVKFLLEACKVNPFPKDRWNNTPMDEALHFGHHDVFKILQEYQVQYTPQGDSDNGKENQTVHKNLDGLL
inactive: [1] -0.013 | [2] -0.072 | [3] -0.024 | [4] 0.034 | [5] -0.065 | [6] 0.096 | [7] 0.132 | [8] 0.062 | [9] 0.041 | [10] 0.054

H2AZ1 (UniProt P0C0S5)
active: [5] 0.75
inactive: [1] -0.051 | [2] 0 | [3] -0.174 | [4] -0.01 | [6] -0.209 | [7] 0.233 | [8] 0.074 | [9] 0.454 | [10] -0.083

HMGN1 (UniProt P05114)
Chain of UniProt P05114 (P05114 whole entry, looked up): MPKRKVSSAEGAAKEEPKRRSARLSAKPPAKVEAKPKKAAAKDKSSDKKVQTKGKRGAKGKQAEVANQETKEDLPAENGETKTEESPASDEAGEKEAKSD
inactive: [1] 0.056 | [2] 0.027 | [3] -0.048 | [4] 0.078 | [5] -0.017 | [6] 0.004 | [7] -0.064 | [8] -0.033 | [9] -0.119 | [10] -0.06

IGF2BP2 (UniProt Q9Y6M1)
Chain of UniProt Q9Y6M1 (Q9Y6M1 whole entry, looked up): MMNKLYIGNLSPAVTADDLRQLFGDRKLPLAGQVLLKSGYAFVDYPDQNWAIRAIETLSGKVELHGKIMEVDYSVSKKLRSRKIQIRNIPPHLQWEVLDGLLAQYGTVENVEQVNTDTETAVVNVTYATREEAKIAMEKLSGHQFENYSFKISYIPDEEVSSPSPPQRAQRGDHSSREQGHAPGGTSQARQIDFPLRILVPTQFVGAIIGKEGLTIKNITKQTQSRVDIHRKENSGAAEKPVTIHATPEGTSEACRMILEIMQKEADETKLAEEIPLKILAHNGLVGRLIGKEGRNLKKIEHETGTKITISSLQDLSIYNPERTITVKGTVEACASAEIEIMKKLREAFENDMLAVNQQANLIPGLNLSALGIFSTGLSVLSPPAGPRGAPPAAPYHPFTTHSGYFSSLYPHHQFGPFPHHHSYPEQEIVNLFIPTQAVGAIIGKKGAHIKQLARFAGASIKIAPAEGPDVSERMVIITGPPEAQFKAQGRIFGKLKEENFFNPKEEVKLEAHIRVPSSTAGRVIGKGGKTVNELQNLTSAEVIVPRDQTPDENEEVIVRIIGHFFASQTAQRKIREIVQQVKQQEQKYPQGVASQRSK
inactive: [1] 0.009 | [2] -0.001 | [3] -0.008 | [4] -0.094 | [5] 0.383 | [6] 0.065 | [7] 0 | [8] -0.011 | [9] 0.153 | [10] -0.041

GEMIN5 (UniProt Q8TEQ6)
inactive: [1] 0.035 | [2] -0.038 | [3] 0.009 | [4] -0.013 | [5] -0.004 | [6] 0.015 | [7] 0.093 | [8] 0.018 | [9] -0.1 | [10] 0.019

IFT74 (UniProt Q96LB3)
Chain of UniProt Q96LB3 (Q96LB3 whole entry, looked up): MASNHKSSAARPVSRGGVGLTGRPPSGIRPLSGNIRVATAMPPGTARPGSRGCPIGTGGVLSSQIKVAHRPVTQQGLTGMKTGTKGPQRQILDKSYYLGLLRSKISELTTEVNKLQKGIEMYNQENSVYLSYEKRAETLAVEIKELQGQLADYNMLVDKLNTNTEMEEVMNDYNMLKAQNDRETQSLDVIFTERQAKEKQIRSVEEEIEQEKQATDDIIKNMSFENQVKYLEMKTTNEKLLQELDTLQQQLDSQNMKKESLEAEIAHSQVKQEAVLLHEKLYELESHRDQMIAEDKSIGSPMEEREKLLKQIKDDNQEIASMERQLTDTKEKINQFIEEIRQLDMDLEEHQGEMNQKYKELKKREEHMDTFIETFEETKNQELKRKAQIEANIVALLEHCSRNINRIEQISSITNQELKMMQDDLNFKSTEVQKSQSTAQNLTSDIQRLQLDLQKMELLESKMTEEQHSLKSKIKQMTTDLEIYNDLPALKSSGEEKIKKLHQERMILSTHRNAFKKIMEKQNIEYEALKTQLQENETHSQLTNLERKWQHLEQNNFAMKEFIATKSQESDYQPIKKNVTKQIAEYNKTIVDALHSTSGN
inactive: [1] -0.086 | [2] -0.044 | [3] -0.01 | [4] -0.084 | [6] -0.059 | [7] 0.005 | [8] -0.007 | [9] 0.26 | [10] -0.037
active: [5] 0.746

GTF2E2 (UniProt P29084)
Chain of UniProt P29084 (P29084 whole entry, looked up): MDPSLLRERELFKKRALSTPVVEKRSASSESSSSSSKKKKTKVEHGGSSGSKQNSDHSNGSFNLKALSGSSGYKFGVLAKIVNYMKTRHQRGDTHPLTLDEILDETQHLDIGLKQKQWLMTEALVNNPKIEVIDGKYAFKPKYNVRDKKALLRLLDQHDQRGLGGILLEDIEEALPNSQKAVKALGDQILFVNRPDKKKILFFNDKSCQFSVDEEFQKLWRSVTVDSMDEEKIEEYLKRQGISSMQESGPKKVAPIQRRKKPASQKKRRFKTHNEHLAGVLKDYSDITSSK
inactive: [1] 0.045 | [2] -0.068 | [3] -0.01 | [4] 0.02 | [5] 0.082 | [6] 0.057 | [7] -0.039 | [8] 0.055 | [9] 0.059 | [10] 0.035

HRAS (UniProt P01112)
inactive: [1] -0.042 | [2] -0.065 | [3] -0.031 | [4] 0.096 | [5] 0.147 | [6] 0.064 | [7] -0.083 | [8] 0.089 | [9] -0.065 | [10] 0.063

GCSH (UniProt P23434)
Chain of UniProt P23434 (P23434 whole entry, looked up): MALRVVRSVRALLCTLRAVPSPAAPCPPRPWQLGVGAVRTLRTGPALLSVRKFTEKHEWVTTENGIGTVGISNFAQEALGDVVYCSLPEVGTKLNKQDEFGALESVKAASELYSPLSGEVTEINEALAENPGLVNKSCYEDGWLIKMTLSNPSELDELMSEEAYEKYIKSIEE
inactive: [1] -0.024 | [2] 0.047 | [3] 0.279 | [4] 0.006 | [5] -0.06 | [6] 0.079 | [7] -0.021 | [8] -0.139 | [9] 0 | [10] -0.095

GTF3C5 isoform 3 (UniProt Q9Y5Q8)
inactive: [1] 0.058 | [2] -0.022 | [3] 0.088 | [4] 0.007 | [5] 0.136 | [6] 0.101 | [7] 0.056 | [8] 0.061 | [9] 0.045 | [10] 0.08

HDAC2 (UniProt Q92769)
inactive: [1] -0.051 | [2] -0.001 | [3] 0.015 | [4] -0.006 | [6] -0.005 | [7] 0.019 | [8] -0.018 | [10] -0.039
active: [5] 0.856

HEXB (UniProt P07686)
inactive: [1] 0 | [2] 0.029 | [3] 0.028 | [4] 0.022 | [5] -0.078 | [6] -0.003 | [7] -0.001 | [8] -0.019 | [9] -0.016 | [10] -0.015

ICAM1 (UniProt P05362)
inactive: [1] -0.055 | [2] 0.016 | [3] 0.033 | [4] -0.016 | [5] 0.02 | [6] 0.018 | [7] -0.034 | [8] 0.001 | [9] -0.014 | [10] -0.021

HP1BP3 (UniProt Q5SSJ5)
Chain of UniProt Q5SSJ5 (Q5SSJ5 whole entry, looked up): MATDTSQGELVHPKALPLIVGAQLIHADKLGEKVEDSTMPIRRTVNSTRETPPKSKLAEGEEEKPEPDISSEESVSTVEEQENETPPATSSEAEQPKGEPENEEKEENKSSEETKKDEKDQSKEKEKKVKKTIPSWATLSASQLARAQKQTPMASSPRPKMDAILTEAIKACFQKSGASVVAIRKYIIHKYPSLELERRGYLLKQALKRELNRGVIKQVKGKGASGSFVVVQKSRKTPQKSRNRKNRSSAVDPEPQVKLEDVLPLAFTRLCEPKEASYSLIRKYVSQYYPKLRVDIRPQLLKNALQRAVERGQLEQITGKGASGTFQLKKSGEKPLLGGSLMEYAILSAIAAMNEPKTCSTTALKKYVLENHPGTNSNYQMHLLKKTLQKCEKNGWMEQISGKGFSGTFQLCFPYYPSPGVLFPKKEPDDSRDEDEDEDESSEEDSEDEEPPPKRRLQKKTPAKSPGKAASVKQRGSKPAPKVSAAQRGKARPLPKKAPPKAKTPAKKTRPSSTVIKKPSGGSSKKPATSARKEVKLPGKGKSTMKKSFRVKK
inactive: [1] 0.03 | [2] -0.026 | [3] -0.025 | [4] 0.017 | [5] 0.108 | [6] -0.014 | [7] 0.018 | [8] -0.001 | [9] 0.031 | [10] -0.129

FNTA (UniProt P49354)
inactive: [1] -0.035 | [2] -0.009 | [3] 0.048 | [4] -0.011 | [5] -0.063 | [6] -0.045 | [7] -0.047 | [8] 0.007 | [9] -0.052 | [10] 0.007

HOMER1 (UniProt Q86YM7)
Chain of UniProt Q86YM7 (Q86YM7 whole entry, looked up): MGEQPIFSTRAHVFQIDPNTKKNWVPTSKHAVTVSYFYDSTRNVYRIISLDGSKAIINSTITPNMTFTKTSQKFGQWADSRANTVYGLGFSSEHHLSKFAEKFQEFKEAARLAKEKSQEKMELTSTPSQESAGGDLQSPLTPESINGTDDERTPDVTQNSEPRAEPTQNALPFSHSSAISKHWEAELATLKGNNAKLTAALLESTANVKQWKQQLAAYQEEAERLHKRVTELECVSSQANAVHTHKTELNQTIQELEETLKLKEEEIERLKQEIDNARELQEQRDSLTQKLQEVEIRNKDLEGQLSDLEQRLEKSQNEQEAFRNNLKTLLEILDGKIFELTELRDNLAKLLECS
inactive: [1] -0.049 | [2] -0.059 | [3] -0.009 | [4] 0.125 | [5] -0.138 | [6] -0.021 | [7] 0.071 | [8] 0.085 | [9] 0.007 | [10] 0.036

IFI30 (UniProt P13284)
inactive: [1] -0.043 | [2] 0.043 | [3] 0.018 | [4] -0.046 | [5] 0.056 | [6] 0.056 | [7] 0.183 | [8] 0.034 | [9] 0.018 | [10] 0.028

HBA1 (UniProt P69905)
inactive: [1] 0.021 | [2] -0.068 | [3] 0.071 | [4] 0.018 | [5] 0.015 | [6] 0.137 | [7] 0.037 | [8] -0.038 | [9] -0.061 | [10] 0.072

HIC2 (UniProt Q96JB3)
Chain of UniProt Q96JB3 (Q96JB3 whole entry, looked up): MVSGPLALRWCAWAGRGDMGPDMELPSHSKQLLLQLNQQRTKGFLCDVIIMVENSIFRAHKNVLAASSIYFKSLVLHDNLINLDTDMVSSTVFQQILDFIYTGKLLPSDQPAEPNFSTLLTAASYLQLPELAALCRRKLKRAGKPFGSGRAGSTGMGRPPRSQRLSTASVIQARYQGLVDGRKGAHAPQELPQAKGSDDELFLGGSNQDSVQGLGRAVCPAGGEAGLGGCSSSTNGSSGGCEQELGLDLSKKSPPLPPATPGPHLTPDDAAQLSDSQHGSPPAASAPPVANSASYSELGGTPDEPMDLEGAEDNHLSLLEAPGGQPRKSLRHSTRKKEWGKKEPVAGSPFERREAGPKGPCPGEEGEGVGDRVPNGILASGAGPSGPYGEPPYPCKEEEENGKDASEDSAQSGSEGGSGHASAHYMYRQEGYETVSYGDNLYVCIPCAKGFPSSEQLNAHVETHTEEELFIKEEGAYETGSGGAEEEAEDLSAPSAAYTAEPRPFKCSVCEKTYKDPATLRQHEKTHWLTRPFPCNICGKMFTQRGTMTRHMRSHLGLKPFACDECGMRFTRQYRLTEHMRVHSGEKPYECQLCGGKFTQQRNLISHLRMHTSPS
inactive: [1] 0.039 | [2] 0.028 | [3] -0.005 | [4] -0.093 | [5] 0.131 | [6] 0.009 | [7] 0.123 | [8] -0.005 | [9] -0.035 | [10] -0.033

GPKOW (UniProt Q92917)
Chain of UniProt Q92917 (Q92917 whole entry, looked up): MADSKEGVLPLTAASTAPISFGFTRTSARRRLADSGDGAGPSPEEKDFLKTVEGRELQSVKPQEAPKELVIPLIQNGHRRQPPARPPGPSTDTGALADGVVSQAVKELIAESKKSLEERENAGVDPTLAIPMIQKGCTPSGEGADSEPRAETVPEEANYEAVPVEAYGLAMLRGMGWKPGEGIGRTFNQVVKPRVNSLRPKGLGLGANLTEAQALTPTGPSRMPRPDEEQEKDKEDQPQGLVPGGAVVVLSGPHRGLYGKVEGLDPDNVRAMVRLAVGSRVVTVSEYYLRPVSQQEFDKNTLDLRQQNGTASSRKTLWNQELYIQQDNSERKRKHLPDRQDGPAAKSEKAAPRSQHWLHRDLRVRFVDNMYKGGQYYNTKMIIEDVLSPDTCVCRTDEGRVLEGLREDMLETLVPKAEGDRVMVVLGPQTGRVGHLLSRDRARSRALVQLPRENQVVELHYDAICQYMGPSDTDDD
inactive: [1] 0.053 | [2] -0.033 | [3] 0.062 | [4] 0.055 | [5] -0.106 | [6] 0.009 | [7] 0.07 | [8] -0.058 | [9] 0.084 | [10] 0.027

HADHA (UniProt P40939)
inactive: [1] 0.307 | [2] -0.203 | [3] 0 | [4] -0.022 | [5] -0.1 | [6] -0.017 | [7] -0.006 | [8] 0.1 | [9] 0.044 | [10] -0.013

GGA2 (UniProt Q9UJY4)
active: [5] 0.582
inactive: [1] -0.015 | [2] 0.033 | [3] -0.047 | [4] 0.06 | [6] 0.053 | [7] 0.017 | [8] -0.059 | [9] -0.03 | [10] 0.051

GALC (UniProt P54803)
inactive: [1] 0.002 | [2] -0.032 | [3] 0 | [4] -0.013 | [5] 0.012 | [6] -0.03 | [7] -0.03 | [8] -0.049 | [9] 0.036 | [10] 0.002

GSK3A (UniProt P49840)
Chain of UniProt P49840 (P49840 whole entry, looked up): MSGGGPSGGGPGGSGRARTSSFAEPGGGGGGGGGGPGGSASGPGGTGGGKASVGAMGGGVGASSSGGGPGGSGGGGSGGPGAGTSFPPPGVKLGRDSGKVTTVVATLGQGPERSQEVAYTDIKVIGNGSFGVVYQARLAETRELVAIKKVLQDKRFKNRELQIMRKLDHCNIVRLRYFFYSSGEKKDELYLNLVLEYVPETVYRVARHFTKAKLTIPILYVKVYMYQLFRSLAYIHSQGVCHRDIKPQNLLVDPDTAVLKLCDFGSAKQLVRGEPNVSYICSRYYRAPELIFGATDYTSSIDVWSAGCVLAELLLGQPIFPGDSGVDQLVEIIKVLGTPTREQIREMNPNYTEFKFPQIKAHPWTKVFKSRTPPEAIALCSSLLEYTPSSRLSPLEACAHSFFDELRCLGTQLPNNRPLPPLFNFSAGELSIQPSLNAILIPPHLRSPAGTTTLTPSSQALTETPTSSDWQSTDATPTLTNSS
inactive: [1] -0.025 | [2] 0.009 | [3] 0.197 | [4] 0.021 | [5] -0.094 | [6] -0.023 | [7] -0.003 | [8] -0.039 | [9] -0.053 | [10] 0.014

GALK1 isoform 2 (UniProt P51570)
inactive: [1] 0.244 | [2] 0.004 | [3] 0.144 | [4] 0.02 | [5] -0.082 | [6] 0.144 | [7] 0.183 | [8] 0.033 | [9] 0.018 | [10] -0.007
